SMILES strings stand for the structures. In all, about 310,000 compounds went through this assay and about 14,000 (4.5%) showed an effect of 50% or more. Effects have a minus sign here. Shown is part of a subset that was picked to be rich in strong results.
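Also: peak tail current of the secondary pulse compared with the same well before compound.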

human ether-à-go-go-related gene (hERG) potassium channel, sequence (Q12809 whole entry, looked up): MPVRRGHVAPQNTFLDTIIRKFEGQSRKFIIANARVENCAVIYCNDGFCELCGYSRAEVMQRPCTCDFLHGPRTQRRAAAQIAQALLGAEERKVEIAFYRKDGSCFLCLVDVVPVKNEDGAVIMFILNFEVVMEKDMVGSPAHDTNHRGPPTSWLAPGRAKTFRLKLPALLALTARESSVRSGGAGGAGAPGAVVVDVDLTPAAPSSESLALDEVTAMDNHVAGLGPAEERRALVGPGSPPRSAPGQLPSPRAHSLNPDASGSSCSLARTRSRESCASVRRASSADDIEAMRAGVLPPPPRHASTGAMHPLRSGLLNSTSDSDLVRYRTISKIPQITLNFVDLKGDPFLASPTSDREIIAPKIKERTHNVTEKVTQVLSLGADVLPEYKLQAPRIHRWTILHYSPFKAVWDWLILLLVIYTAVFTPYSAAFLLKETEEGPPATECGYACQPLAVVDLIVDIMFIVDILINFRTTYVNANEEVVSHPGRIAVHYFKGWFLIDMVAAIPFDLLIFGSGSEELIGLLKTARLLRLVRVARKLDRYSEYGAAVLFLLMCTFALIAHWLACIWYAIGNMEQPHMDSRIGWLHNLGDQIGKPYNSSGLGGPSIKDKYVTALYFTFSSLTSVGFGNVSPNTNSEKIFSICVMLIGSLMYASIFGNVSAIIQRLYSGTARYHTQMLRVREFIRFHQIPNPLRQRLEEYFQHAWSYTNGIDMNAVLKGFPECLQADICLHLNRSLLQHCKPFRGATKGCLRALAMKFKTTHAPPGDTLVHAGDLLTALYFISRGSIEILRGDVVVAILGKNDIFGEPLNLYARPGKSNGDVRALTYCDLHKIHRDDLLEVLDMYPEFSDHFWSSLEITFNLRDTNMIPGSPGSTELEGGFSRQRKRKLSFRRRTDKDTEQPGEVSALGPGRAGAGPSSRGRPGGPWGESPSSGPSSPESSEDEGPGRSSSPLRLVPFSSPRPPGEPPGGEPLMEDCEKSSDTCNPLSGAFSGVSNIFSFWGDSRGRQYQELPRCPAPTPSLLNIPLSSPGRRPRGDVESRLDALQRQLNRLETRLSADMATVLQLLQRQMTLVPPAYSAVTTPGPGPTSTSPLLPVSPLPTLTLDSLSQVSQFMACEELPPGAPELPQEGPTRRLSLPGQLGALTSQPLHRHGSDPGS

The assay addresses human ether-à-go-go-related gene (hERG) potassium channel (human, UniProt Q12809). The experiment in a line: primary screen, population patch clamp on CHO cells stably expressing hERG; higher = less effect of the substance.
For `O=C(O)CN1CCN(Cc2ccccc2F)C1=O`, the “hERG current change (%, negative = inhibition) at 10uM” value was determined as 24.7%.

`CN(C)CCCCOc1cccc(Br)c1.O=C(O)C(=O)O`: the “hERG current change (%, negative = inhibition) at 10uM” value came out at -23.7%.

For the compound `COc1ccc(C(=O)Nc2cc([N+](=O)[O-])ccc2N2CCN(C)CC2)cc1`, the “hERG current change (%, negative = inhibition) at 10uM” value is reported as -30.3%.

`O=C(Nc1ccon1)C(Sc1ccccc1)c1ccccc1` (centres unmarked): the “hERG current change (%, negative = inhibition) at 10uM” value came out at -8.32%.

Take `C=CCn1c(=O)c(C=Nc2cccc([N+](=O)[O-])c2)c(O)n(CCCC)c1=O`: the “hERG current change (%, negative = inhibition) at 10uM” value was -55%.

For `O=C(NC1(Cc2ccccc2)CCN(CCc2cccs2)C1=O)c1ccccc1` (centres unmarked), the “hERG current change (%, negative = inhibition) at 10uM” value is on record as -1.81%.

As for `O=C(NCc1ccccn1)c1ccc(=O)oc1`, the “hERG current change (%, negative = inhibition) at 10uM” value is given as 1.42%.

For the compound `Cc1ccc(-n2c(SCC(N)=O)nnc2-c2ccc(S(=O)(=O)N3CCCCC3)cc2)c(C)c1`, the “hERG current change (%, negative = inhibition) at 10uM” value is listed as -52.7%.

In the case of `CC(OCC(O)CNCC1COc2ccccc2O1)c1ccc(Cl)cc1` (centres unmarked), the “hERG current change (%, negative = inhibition) at 10uM” value was determined as -22.7%.

As to `CC1CCN(C(=O)C2CCN(S(=O)(=O)c3ccc(-n4cnnn4)cc3)CC2)CC1`, the “hERG current change (%, negative = inhibition) at 10uM” value is -13.7%.

On to `Cc1ccc(-n2c(SCC(=O)Nc3cc(S(=O)(=O)N4CCOCC4)ccc3Cl)nc3ccccc3c2=O)cc1`, for which the “hERG current change (%, negative = inhibition) at 10uM” value is on record as 2.71%.

As to `Cc1ccc(C(=O)N/C(=C\c2ccco2)C(=O)NCCN2CCOCC2)cc1C`, the “hERG current change (%, negative = inhibition) at 10uM” value was -3.01%.

`Cl.Fc1ccc(C(c2nnnn2Cc2ccco2)N2CCN(C3CCCCC3)CC2)cc1` (centres unmarked): the “hERG current change (%, negative = inhibition) at 10uM” value is -65.6%.

As for `CC(=O)N1CCCc2ccccc21`, the “hERG current change (%, negative = inhibition) at 10uM” value is reported as 15.5%.

Take `CCCCN=C1SC(C(=O)Nc2sc3c(c2C(=O)OC)CCC3)C(N)=C1C(=O)N1CCOCC1` (centres unmarked): the “hERG current change (%, negative = inhibition) at 10uM” value is recorded as -1.11%.

Consider `C/C=C(\C)C(=O)NCCN1C2=NC[C@H](Cc3ccccc3)N2C[C@@H]1Cc1ccc(OC)cc1`, for which the “hERG current change (%, negative = inhibition) at 10uM” value is -73.3%.

As for `O=C(Nc1ccccc1)NN(C(=O)CCl)c1ccccc1`, the “hERG current change (%, negative = inhibition) at 10uM” value is 6.85%.

`Cc1nc2ncnn2c(Nc2ccc3c(c2)OCCO3)c1C`: the “hERG current change (%, negative = inhibition) at 10uM” value is given as 0.223%.

In the case of `O=S(=O)(c1ccccc1)c1nc(NCc2ccccc2)sc1Cl`, the “hERG current change (%, negative = inhibition) at 10uM” value amounted to -9.88%.

With `O=C(c1cc([N+](=O)[O-])ccc1Cl)N1CCN(c2ccc([N+](=O)[O-])cc2)CC1`, the “hERG current change (%, negative = inhibition) at 10uM” value is recorded as -73.6%.

For the compound `CCOC(=O)c1ncn2c1[C@@H]1CCNC1C(=O)c1cc(OC)ccc1-2` (some centres unmarked), the “hERG current change (%, negative = inhibition) at 10uM” value is on record as -68.4%.

Take `CCn1c(C)nc2cc(C(=O)N/N=C/c3ccccc3C)ccc21`: the “hERG current change (%, negative = inhibition) at 10uM” value was -12.8%.

With `CC(=O)NCCC(=O)N1CCCC(CNC(=O)c2ccc(-c3ccccc3)cc2)C1` (centres unmarked), the “hERG current change (%, negative = inhibition) at 10uM” value is on record as -0.511%.

Consider `CCCOc1ccc(C(C)=O)cc1CC(C(N)=O)C(N)=O`, for which the “hERG current change (%, negative = inhibition) at 10uM” value worked out at 14.9%.

Take `Cc1oc(S(=O)(=O)N2CCCC2)cc1C(=O)Nc1ccccc1`: the “hERG current change (%, negative = inhibition) at 10uM” value was 7.38%.

`CCN1CCN(c2ccc(S(=O)(=O)N3CCCCC3)cc2NC(=O)/C=C/c2cc(OC)ccc2OC)CC1`: the “hERG current change (%, negative = inhibition) at 10uM” value is -52.7%.

Turning to `COc1ccc(NC(=O)C23CC4CC(C2)CC(n2cnc(Br)n2)(C4)C3)c(OC)c1`, the “hERG current change (%, negative = inhibition) at 10uM” value is -23.4%.

Consider `CCc1c(C)nc(N)n2c(SCC(=O)Nc3ccccc3)nnc12`, for which the “hERG current change (%, negative = inhibition) at 10uM” value amounted to 12.5%.

For the compound `Cc1cccc(NC(=O)NC2CC3CCC(C2)N3Cc2ccco2)c1` (centres unmarked), the “hERG current change (%, negative = inhibition) at 10uM” value is reported as -2.61%.

In the case of `COc1cc(/C=C/C(=O)O)ccc1OCc1ccc([N+](=O)[O-])cc1`, the “hERG current change (%, negative = inhibition) at 10uM” value is 21.8%.

For the compound `O=C(c1ccc(Br)s1)N1CCN(Cc2ccc3c(c2)OCO3)CC1`, the “hERG current change (%, negative = inhibition) at 10uM” value is recorded as -36.3%.

`Cc1cccc2cc(CN(CCc3ccccc3)C(=O)N3CCOCC3)c3nnnn3c12`: the “hERG current change (%, negative = inhibition) at 10uM” value is 12.5%.

`COc1cccc(=O)c2c(C)n(C)c(C)c12`: the “hERG current change (%, negative = inhibition) at 10uM” value is -24.7%.

On to `O=C(N/N=C/c1ccco1)c1cc(-c2cccs2)[nH]n1`, for which the “hERG current change (%, negative = inhibition) at 10uM” value is on record as 1.93%.

`O=C(CNC1CCCC1)Nc1ccc(S(=O)(=O)N2CCCCC2)cc1`: the “hERG current change (%, negative = inhibition) at 10uM” value is -0.797%.

As to `CCCCN(C)Cc1c(C)[nH]c2ccccc2c1=O`, the “hERG current change (%, negative = inhibition) at 10uM” value is reported as -2.26%.

With `COc1ccc(OCCCCN2CCC(C)CC2)cc1.O=C(O)C(=O)O`, the “hERG current change (%, negative = inhibition) at 10uM” value is recorded as -29%.

In the case of `CC(C)CCNC(=O)C(c1ccncc1)N(CC1CCCO1)C(=O)Cn1nnc(-c2ccc(F)cc2)n1` (centres unmarked), the “hERG current change (%, negative = inhibition) at 10uM” value is listed as -64.8%.

Regarding `COc1ccc(N2CCN(C(=O)CCNS(=O)(=O)c3ccc(Br)s3)CC2)cc1`, the “hERG current change (%, negative = inhibition) at 10uM” value is given as -50.6%.

Take `CCN(CC)CCCn1c(=S)[nH]c2ccccc2c1=O`: the “hERG current change (%, negative = inhibition) at 10uM” value is reported as -25.7%.

For the compound `O=C(CN1CCCC1)N/N=C/c1ccc(-c2cccc(Cl)c2)o1`, the “hERG current change (%, negative = inhibition) at 10uM” value was -62.2%.

Turning to `NC(=O)c1ccc(NC(=O)CNC(=O)c2sc3ccccc3c2Cl)cc1`, the “hERG current change (%, negative = inhibition) at 10uM” value is on record as 0.282%.

As to `O=C(Cn1ccc(C(F)(F)F)n1)Nc1cccc(S(=O)(=O)N2CCCCC2)c1`, the “hERG current change (%, negative = inhibition) at 10uM” value is -60.5%.

Turning to `CC1=NOC(=O)/C1=C\c1ccc(-c2cccc(Cl)c2)o1`, the “hERG current change (%, negative = inhibition) at 10uM” value is reported as 10.4%.

For the compound `O=C(Nc1ccccc1C(=O)N1CCCC1)c1cccc(S(=O)(=O)N2CCCCC2)c1`, the “hERG current change (%, negative = inhibition) at 10uM” value is listed as -12.1%.

For the compound `CC(=O)c1cc(F)c(N2CCN(C(=O)c3ccco3)CC2)cc1C`, the “hERG current change (%, negative = inhibition) at 10uM” value is reported as -18.5%.

Regarding `O=C(CCC1N=C2c3ccccc3N=C(SCC(=O)NCc3ccco3)N2C1=O)NCc1ccco1` (centres unmarked), the “hERG current change (%, negative = inhibition) at 10uM” value is 12.7%.

Turning to `CC(C)(C)NC(=O)NC(=O)COC(=O)c1cccc(F)c1`, the “hERG current change (%, negative = inhibition) at 10uM” value was -1.01%.

Turning to `COc1cc2c(cc1OC)C(COc1ccccc1OC)N(C(C)=O)CC2` (centres unmarked), the “hERG current change (%, negative = inhibition) at 10uM” value is 14.8%.

With `OCCNc1c2ccccc2nc2c(F)c(F)c(F)c(F)c12`, the “hERG current change (%, negative = inhibition) at 10uM” value is on record as 14.6%.

Take `CN(C(=O)c1cccc(NC(=O)c2ccco2)c1)c1ccccc1`: the “hERG current change (%, negative = inhibition) at 10uM” value is reported as 13.3%.

For `Cc1ccc(-n2cccn2)c(CN2CCCC(C(=O)c3ccc4c(c3)OCO4)C2)c1` (centres unmarked), the “hERG current change (%, negative = inhibition) at 10uM” value was -77.2%.

As for `OCCC1CN(Cc2cc(F)ccc2F)CCN1CCCc1ccccc1` (centres unmarked), the “hERG current change (%, negative = inhibition) at 10uM” value is -70.3%.

Turning to `C=C(C)C(C)(C#CCN1CCCC1)OC(C)=O` (centres unmarked), the “hERG current change (%, negative = inhibition) at 10uM” value is -6.48%.

For the compound `Cc1n[nH]c(C)c1CCCCOc1ccc([N+](=O)[O-])cc1`, the “hERG current change (%, negative = inhibition) at 10uM” value was -16.4%.

Regarding `CC(C)c1ccc(N=c2c([N+](=O)[O-])nn(-c3ccc4c(c3)OCCO4)n2O)cc1`, the “hERG current change (%, negative = inhibition) at 10uM” value is listed as 1.98%.

As for `Cc1ccsc1C(=O)C1CCCN(Cc2cnn(C)c2)C1` (centres unmarked), the “hERG current change (%, negative = inhibition) at 10uM” value was determined as 12%.

As to `COc1ccc(-c2cc3ccccc3n2CC(O)CN2CCOCC2)cc1` (centres unmarked), the “hERG current change (%, negative = inhibition) at 10uM” value is on record as -13.5%.

Consider `Cc1ccc(S(=O)(=O)N2CCN(C)CC2)cc1C(=O)NC1CCCCC1`, for which the “hERG current change (%, negative = inhibition) at 10uM” value is reported as -19.5%.

The values are drawn from article PMC4336329 (PLoS ONE, 2015).
